Among all 310,000 compounds or so, about 14,000 (4.5%) showed an effect of 50% or more. The effect is printed as a negative number. The full list was thinned out, with strong results kept by preference.
Target: human ether-à-go-go-related gene (hERG) potassium channel (human, UniProt Q12809)
Assay: primary screen, population patch clamp on CHO cells stably expressing hERG; higher = less effect of the substance
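Also: peak tail current of the secondary pulse compared with the same well before compound.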

Sequence of human ether-à-go-go-related gene (hERG) potassium channel (Q12809 whole entry, looked up): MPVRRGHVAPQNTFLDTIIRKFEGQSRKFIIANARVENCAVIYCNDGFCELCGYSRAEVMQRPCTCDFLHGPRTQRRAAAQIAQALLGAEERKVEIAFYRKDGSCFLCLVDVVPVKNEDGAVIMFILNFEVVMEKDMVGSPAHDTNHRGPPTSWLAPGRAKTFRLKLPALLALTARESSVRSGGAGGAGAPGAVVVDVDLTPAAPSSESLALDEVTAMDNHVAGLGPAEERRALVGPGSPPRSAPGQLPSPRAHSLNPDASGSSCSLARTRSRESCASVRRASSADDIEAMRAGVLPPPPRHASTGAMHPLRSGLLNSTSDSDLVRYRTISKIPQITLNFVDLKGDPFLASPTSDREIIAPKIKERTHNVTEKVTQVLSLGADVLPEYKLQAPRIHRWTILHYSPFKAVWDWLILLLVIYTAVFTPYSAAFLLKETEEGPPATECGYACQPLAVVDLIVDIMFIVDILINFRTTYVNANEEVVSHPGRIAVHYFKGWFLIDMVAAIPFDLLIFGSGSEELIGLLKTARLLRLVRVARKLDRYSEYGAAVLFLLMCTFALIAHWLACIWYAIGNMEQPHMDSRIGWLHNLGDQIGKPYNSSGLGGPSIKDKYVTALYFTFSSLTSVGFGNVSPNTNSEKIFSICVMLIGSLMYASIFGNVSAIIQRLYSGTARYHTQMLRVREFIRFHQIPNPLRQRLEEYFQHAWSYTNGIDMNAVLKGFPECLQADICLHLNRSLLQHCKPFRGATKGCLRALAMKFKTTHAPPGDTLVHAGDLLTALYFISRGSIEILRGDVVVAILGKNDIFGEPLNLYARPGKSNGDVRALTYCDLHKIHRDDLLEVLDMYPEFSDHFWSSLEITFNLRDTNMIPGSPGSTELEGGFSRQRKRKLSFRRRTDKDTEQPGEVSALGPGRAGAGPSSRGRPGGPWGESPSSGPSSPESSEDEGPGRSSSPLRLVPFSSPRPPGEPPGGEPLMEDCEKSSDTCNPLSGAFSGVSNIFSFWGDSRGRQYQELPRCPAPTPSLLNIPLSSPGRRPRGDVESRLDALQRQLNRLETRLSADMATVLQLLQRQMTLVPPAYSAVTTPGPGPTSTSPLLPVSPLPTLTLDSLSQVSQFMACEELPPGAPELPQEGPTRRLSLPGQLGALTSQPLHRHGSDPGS

| SMILES | hERG current change (%, negative = inhibition) at 10uM [%] |
| --- | --- |
| COc1ccc(N2CCN(C3CCCN(Cc4ccc(F)c(F)c4)C3)CC2)cc1 (stereo not drawn) | -64.6 |
| Cc1ccc(CN2[C@@H](CC(C)C)COCCS2(=O)=O)cc1 | -2.46 |
| CCc1ccc(N2CCN(CCNC(=O)Nc3ccccc3)CC2)cc1 | -21.1 |
| Clc1ccc2c(N3CCNCC3)ccnc2c1 | -41.9 |
| O=C(C[n+]1cccc2ccccc21)c1ccc([N+](=O)[O-])cc1.[Br-] | -72.4 |
| CCOC(=O)c1ccccc1NC(=O)CN(c1ccccc1)S(=O)(=O)N(C)C | -19.9 |
| COc1cccc2cc(C(=O)NCCN3CCOCC3)c(=O)oc12 | 12.9 |
| CN(CC(=O)Nc1cccc(F)c1)C(=O)c1ccccc1CCc1ccccc1 | 3.08 |
| CC(C)OC(=O)C(C#N)c1nc2ccccc2nc1N1CCN(Cc2ccccc2)CC1 (stereo not drawn) | -18.6 |
| N#Cc1ccccc1N1CCN(C(=O)c2ccc(NC(=O)c3ccc(Br)o3)cc2)CC1 | -18.9 |
| COc1cc(C(=O)N2CCN(C(=O)COc3ccc4ccccc4c3)CC2)cc(OC)c1OC | -73 |
| O=C(c1cccs1)N1CCCN(c2ncnc3scc(-c4ccccc4)c23)CC1 | -60.7 |
| Cc1ccc(NC(=O)CSc2nc(=O)n(CCN(C)C)c3c2CCCC3)cc1Cl | -59.8 |
| O=C(NCc1ccccn1)C1CCCN(Cc2cnn(-c3ccccc3)c2-n2cccc2)C1 (stereo not drawn) | -24.5 |
| CN(C)CCCn1c(SCC(=O)N2CC(=O)Nc3ccccc32)nc2ccccc2c1=O | -17.6 |
| CC(C)N(C(=O)CN1CCC(c2nc3ccccc3[nH]2)CC1)C(C)C | -4.13 |
| CCOc1cc(C(=O)NC2CC(C)(C)NC(C)(C)C2)cc(OCC)c1OCC | 20 |
| C=CCN(c1nc(C)cc(OC)n1)S(=O)(=O)c1ccccc1 | -2.09 |
| O=S(=O)(Nc1cc(S(=O)(=O)N2CCOCC2)ccc1N1CCCC1)c1cccs1 | -4.49 |
| CC(C)Cc1nc(N2CCN(C(=O)C(C)C)CC2)c(C#N)c2c1CCC2 | -27.2 |
| COc1cc(CNc2ccc(N3CCOCC3)c(C(=O)O)c2)ccc1OCC(N)=O | -6.95 |
| COc1ccccc1N1CCN(c2nc(C)cc(=O)[nH]2)CC1 | 11.6 |
| O=C(NCCCN1CCCC1=O)c1ccccc1NS(=O)(=O)c1ccc(Br)cc1 | 1.59 |

| SMILES | hERG current change (%, negative = inhibition) at 10uM [%] |
| --- | --- |
| CCCNS(=O)(=O)c1cccc2cccnc12 | -6.32 |
| CCN(CC(=O)NCCCN1CCOCC1)S(=O)(=O)c1cc(Cl)ccc1Cl | 6.16 |
| COC(=O)[C@@H](NC(=O)c1ccc2c(c1)S(=O)(=O)c1ccccc1C2=O)C(C)C | 8.57 |
| COc1ccc(/C=C2/C(=O)OCc3cc(OC)c(OC)cc32)c(OC)c1 | -27.8 |
| O=C(NCc1ccco1)c1cc(-c2ccccc2)nc2ccccc12 | -16.5 |
| CCNc1ccc(S(=O)(=O)N(C)C)cc1NCC(=O)Nc1ccc(F)c(Cl)c1 | -4.33 |
| CCOC(=O)CCCNC(=O)CCNC(=O)c1ccc(OCC(C)C)cc1 | 3.61 |
| Cc1nonc1OCCNCCNc1ccc([N+](=O)[O-])cc1Cl | -49.7 |
| O=C(Nc1cccc(F)c1)Nc1ccc(Cl)cn1 | 7.51 |
| Cc1cc(=O)oc(C)c1C(=O)NCCc1ccccc1 | 7.49 |
| COC(=O)c1ccc(NC(=O)N2CCC(O)(c3cccnc3)CC2)cc1 | 9.11 |
| COc1cccc(C(=O)Nc2cc(-c3cn4cccnc4n3)ccc2C)c1 | -12 |
| COCCNC(=S)Nc1cc(OC)c(NC(=O)c2ccco2)cc1OC | -3.62 |
| O=C(c1cc(S(=O)(=O)N2CCOCC2)ccc1Cl)N1CCC(Cc2ccccc2)CC1 | -15.9 |
| O=C(CCCc1ccccc1)NCCCc1ccccc1 | -10.9 |
| COc1ccc2oc(=O)c(/C(C)=N/Nc3ccccc3)cc2c1 | -2.36 |
| Cc1c(N(C)C(=O)C23CC4CC(CC(C4)C2)C3)c(=O)n(-c2ccccc2)n1C | -1.09 |
| Cc1ccc(OCC(=O)N2N=C(c3ccc(Cl)cc3)CC2c2ccco2)c([N+](=O)[O-])n1 (stereo not drawn) | -63.3 |
| CN1CCN(CCOCCOc2c(Cl)cc(Cl)cc2Cl)CC1.O=C(O)C(=O)O | -26.9 |
| O=C(C[n+]1cc(Br)cc(Br)c1)c1ccccc1.[Br-] | 8.53 |
| O=C1C2C3C=CC(C4CC34)C2C(=O)N1/N=C/c1ccc(-c2ccc(Cl)cc2[N+](=O)[O-])o1 (stereo not drawn) | -13.5 |
| CCOC(=O)c1c(S(=O)(=O)N2CCCC(C(=O)Nc3ccc(C)cn3)C2)c(C)n(C)c1C (stereo not drawn) | 19.7 |
